# Measurements from PubChem BioAssay (NCI).
# This is part of a sample that, as a whole, favours compounds with a hit. Of some 83,000 tested, about 20% had one in any assay.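 Cells were grown in 96-well plates and exposed to the test compound at a single concentration for 48 hours; results are reported as percent growth, with values below 10 considered active.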 Values without a mark were called inactive. Active and inactive are the calls of the source.
# Assays:
# Assay in all cases: NCI-60 one-dose screen, 48 h (100 = growth as untreated, 0 = no growth, -100 = all killed)
# Settings in all cases: 10 µM unless noted
# T-47D breast = test system: T-47D breast
# BT-549 breast = test system: BT-549 breast
# SW-620 colon = test system: SW-620 colon
# MCF7 breast = test system: MCF7 breast
# HCT-116 colon = test system: HCT-116 colon
# HCC-2998 colon = test system: HCC-2998 colon
# KM12 colon = test system: KM12 colon
# MDA-MB-435 melanoma = test system: MDA-MB-435 melanoma
Structure (SMILES),growth (T-47D breast),growth (BT-549 breast),growth (SW-620 colon),growth (MCF7 breast),growth (HCT-116 colon),growth (HCC-2998 colon),growth (KM12 colon),growth (MDA-MB-435 melanoma)
O=C1/C(=C/c2ccc3c(c2)OCO3)SC(=S)N1CCc1ccc(O)cc1,59.2%,96.6%,111%,112%,101%,103%,86.3%,
O=C1OC(c2ccccc2)C(O)=C1c1ccccc1 (centres undefined),111%,111%,110%,95.4%,107%,127%,95.7%,
CCn1c(O)c(/C=N/NC(=O)C(C)c2ccc(CC(C)C)cc2)sc1=S (centres undefined),38%,11.5%,27.3%,,11.6%,29.5%,18.7%,-44.4% (active)
Cc1ccc2c(C(C[N+](=O)[O-])c3ccccc3F)c(-c3ccccc3)[nH]c2c1 (centres undefined),29.3%,50%,19.7%,24.4%,25.9%,73.9%,23.3%,
O=C1/C(=C/c2cn(-c3ccccc3)nc2-c2ccccc2)SC(=S)N1CCc1ccccc1,96.5%,109%,100%,95.3%,102%,107%,100%,
CC(C)C1=C[C@@]23CC[C@@H]4[C@](C)(CCC[C@@]4(C)C(=O)N4CCCNCC4)[C@H]2C[C@@H]1[C@H]1C(=O)CCC(=O)[C@H]13,100%,104%,105%,90.4%,103%,107%,101%,
CCOC(=O)c1c(C)oc2ncnc(N3CCN(C(=O)COc4ccc(SC)cc4)CC3)c12,61.7%,90.8%,102%,92.6%,91.6%,110%,95.6%,
N#Cc1nnn(-c2ccc(S(N)(=O)=O)cc2)c1NCC(=O)c1ccccc1,95.4%,98%,97.2%,93.3%,95%,112%,99.4%,
CC/C=C\C[C@H]1C/C=C2/C(=O)C=C[C@H]2C/C=C\CCCC(=O)O1,27.4%,32%,25.4%,,-41.9% (active),,-3.28% (active),9.04% (active)
CCCCN1CCCn2c1nc1c2c(=O)n(CCC)c(=O)n1CCC,101%,98.1%,96%,100%,98.3%,104%,100%,
O=C1Nc2c(ccc(Cl)c2Cl)/C1=C\c1ccc(C(F)(F)F)cc1,77.2%,75.2%,67.1%,52.1%,68.2%,92.4%,71.2%,
COc1cc2c(cc1O)CC[C@@H]1[C@@H]2CC[C@]2(C)[C@@H](OCCCN(C)C)CC[C@@H]12,-48.9% (active),-54.4% (active),-43.1% (active),-68.9% (active),-71% (active),,-48.5% (active),
COc1cc2c(cc1-c1c(C)noc1C)ncc1nc(C3CCOCC3)n([C@@H](C)COC(F)F)c12,38.1%,64.1%,63.4%,18.4%,30.5%,43.3%,48.8%,
FC(F)(F)c1nc2c(NCc3ccc(-c4ccccc4)cc3)cccc2[nH]1,,91.2%,75.3%,87%,74.1%,107%,80.5%,93.5%
FC(F)(F)Oc1ccc2nc3nc4ccc[nH]c4cc3c2c1,41.3%,84.4%,86.8%,16.8%,81.4%,96.8%,72.8%,
O=C(Nc1cccc2[nH]c(C(F)(F)F)nc12)c1ccc(-n2cnnn2)cc1,,63%,104%,96.2%,96%,116%,72.7%,105%
O=C(/C=C/c1cccc(Cl)c1)c1ccc(O)c(CN2CCN(c3cc4c(cc3F)c(=O)c(C(=O)O)cn4C3CC3)CC2)c1,44.9%,34%,21.4%,28.3%,6.6% (active),61.3%,51.2%,
CC(=O)O[C@H]1[C@@H]2OC(=O)C(CSc3ccccc3)[C@@H]2C[C@H]2O[C@]2(C)CC/C=C(\C)CCC[C@@H]1C (some centres undefined),38.3%,,-20.7% (active),10.6%,-36.7% (active),80.7%,51.5%,25.8%
N=C(N)c1ccc(-c2ccc(-c3ccc4ccccc4c3)s2)s1,7.01% (active),82.5%,-70.9% (active),,-70.5% (active),-69.1% (active),-27.2% (active),
COc1ccc(C(=O)COc2ccc(/C=C3\Oc4ccc(OC)cc4C3=O)cc2)cc1,103%,99.2%,95.9%,,84.9%,,94%,
CCc1nc(N)nc(N)c1C#CC(C)c1ccc(-c2ccncc2)cc1Cl (centres undefined),24%,23.3%,20.8%,14.2%,13.6%,25.4%,12.7%,
CC(C)CC1C(=O)N2CCC[C@H]2C2(O)O[C@](NC(=O)C3C=C4c5cccc6[nH]c(Br)c(c56)C[C@H]4N(C)C3)(C(C)C)C(=O)N12 (some centres undefined),47.2%,,52.3%,39.7%,36.1%,89.1%,40.3%,62.8%
c1ccc(-c2cc3n4c(-c5ccccc5)nn(-c5ccccc5)c4cnc-3n2)cc1,54.2%,,52.2%,50.6%,30.9%,83.9%,70.6%,60.4%
Fc1ccc(CNc2cccc3[nH]c(C(F)(F)F)nc23)cc1,,99%,94.6%,92.4%,95.8%,119%,90.6%,95.7%
COc1ccc(C(=O)c2sc3nc(C)cc(C)c3c2N)cc1OC,,93.2%,99.5%,84%,87%,99.1%,94.3%,91.8%
CCOc1ccc(-n2nc(C(=O)Nc3ccccc3)nc2-c2cc(OC)c(OC)c(OC)c2)cc1,39.4%,60.9%,36.2%,37%,21.2%,,27.5%,
COc1cc(-c2nc3cc(Cl)c(Cl)cc3[nH]2)ccc1OCC(=O)N=Nc1c(O)[nH]c2ccccc12,-63.4% (active),-90.3% (active),-46.9% (active),-76.1% (active),-75.6% (active),-91.1% (active),-81.5% (active),
O=C1/C(=C(/c2ccccc2)N2CCOCC2)Cc2ccccc21,-34.4% (active),-7.68% (active),0.554% (active),,-46.3% (active),-71.8% (active),36.2%,
